Screening data (PubChem)
AmpC no deterg: blocks E. coli AmpC beta-lactamase in detergent-free assay; AmpC nitrocefin hydrolysis, absorbance 480 nm, 0.0001% Triton; Potency, µM (doses to about 57.1 µM), actives largely listed as inhibitors; 0.52% of 330,000 active; AID 485341; also: nearly all actives have a fitted effect of over 20% in size
Target sequence (P00811 whole entry, looked up): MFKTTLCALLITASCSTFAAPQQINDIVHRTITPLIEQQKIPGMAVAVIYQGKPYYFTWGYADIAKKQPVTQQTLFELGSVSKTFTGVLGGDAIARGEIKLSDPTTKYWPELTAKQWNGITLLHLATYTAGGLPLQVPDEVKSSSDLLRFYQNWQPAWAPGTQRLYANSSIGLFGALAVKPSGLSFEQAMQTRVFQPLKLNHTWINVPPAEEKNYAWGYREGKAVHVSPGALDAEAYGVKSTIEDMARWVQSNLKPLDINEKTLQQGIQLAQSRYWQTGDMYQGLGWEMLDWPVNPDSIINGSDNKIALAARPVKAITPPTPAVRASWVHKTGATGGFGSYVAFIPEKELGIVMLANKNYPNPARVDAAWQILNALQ
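20 mM phosphate pH 7.0 + 0.01% (detergent screen) or 0.0001% Triton X-100; 5.3 nM AmpC reagent; cpd preinc 15 min RT; nitrocefin (800 uM stock) to start; A480 q20 s × 4 min; Activity was normalised to no-enzyme and no-compound control wells.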
Sm TGR inh: S. mansoni TGR enzyme inhibition | Q962Y6 | Potency, µM (highest dose often 114 µM), usual class: inhibitors | purified TGR, DTNB reduction, TNB absorbance 405 nm | 3% of 360,000 active; also: nearly all actives have a fitted effect of over 60% in size
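TGR 20 nM + NADPH 100 uM (dispensed conc.), cpd preinc 15 min RT; start with NADPH (500 uM addition) then DTNB (15 mM addition). Kinetic TNB absorbance, 405 nm filter. Four-parameter Hill fit across titration.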
AmpC inh detg: AmpC beta-lactamase inhibition with detergent present; P00811; AmpC hydrolysis of nitrocefin, absorbance 480 nm, 0.01% Triton; Potency, µM (doses to about 114 µM), actives largely listed as inhibitors; 0.041% of 370,000 active; AID 485294; also: nearly all actives have a fitted effect of over 25% in size
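AmpC (5.3 nM in the dispensed reagent) in 20 mM phosphate pH 7.0 with 0.01% (detergent screen) or 0.0001% Triton X-100 was preincubated with compounds for 15 min at room temperature. Nitrocefin was then added from an 800 uM solution, and hydrolysis was followed at 480 nm.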
Hits are given with their value; n = inactive; u = inconclusive; x = not tested or not shown; [ ] = dose if it differs, or a comment. Most compounds without a hit are left out; they make up all but 3.3% or so of the library. Calls follow the shape of the dose curve; as a rule, active = well fitted curve in the direction sought with a large enough effect; inconclusive = small, poorly fitted or top-dose-only effect, or another doubt; inactive = no such curve, though single readings can be large; an effect the other way counts as inactive or inconclusive.

SMILES	AmpC no deterg	Sm TGR inh	AmpC inh detg
Cc1cccc(NC(=S)NC(=O)/C=C/c2ccco2)n1	n	u	n
CCc1ccc(C(C(=O)NC2CCCC2)N(Cc2cccnc2)C(=O)c2csnn2)cc1 (stereo unspecified)	n	n	n
O=C(CN1CCc2ccccc21)NN1CC(=O)N(c2ccccc2)CC1=O	n	n	n
CC(C)OC(=O)c1ccc(NC(=O)CSc2nc3ncccc3[nH]2)cc1	n	x	n
O=C(NCC(c1cccs1)S(=O)(=O)c1cccs1)c1ccc(C(F)(F)F)cc1 (stereo unspecified)	x	u	n
Cn1c2ccccc2c2cc(/C=N/NC(=O)c3cc(O)ccc3O)ccc21	n	u	n
CCCN1CCN(CC2=C(C(=O)OCC)C(c3ccc(Cl)cc3)NC(=O)N2)CC1 (stereo unspecified)	x	n	n
O=C(O)c1ccc(N/N=C/C2=C(N3CCOCC3)C(=C\c3ccccc3)/CC2)cc1	u	17.8µM	n
O=C(OCc1cc(=O)n2nc(-c3cccs3)sc2n1)c1ccc(F)cc1	x	n	n
O=C(O)c1cccc(Nc2ccc3nonc3c2[N+](=O)[O-])c1	n	u	n
O=C(Cc1ccccc1)Nc1ccc2oc(-c3cccnc3)nc2c1	n	n	n
Oc1ccc(N=Cc2ccc(-c3cccs3)s2)cc1	n	22µM	n
Cc1cc(C)c(S(=O)(=O)/N=C2/C=C(Sc3ncn[nH]3)C(=O)c3ccccc32)cc1C	n	0.32µM	n
NC(=O)c1ccc(-c2ccc(Br)cc2)o1	n	40µM	u
O=C(OCc1nnc(-c2ccccc2)o1)C1CC(=O)N(c2ccccc2)C1 (stereo unspecified)	n	n	u
COCCCNC(=S)Nc1ccc2nc(N3CCOCC3)cc(C)c2c1	n	u	n
COCCNC(=O)c1ccc(C2SCC(=O)N2Cc2ccco2)cc1 (stereo unspecified)	n	22µM	n
O=C(/C=C/c1cccnc1)c1ccc(O)cc1	n	45µM	n
COC(=O)CCCC1=CC2=CC(=O)C(C)(OC(=O)CCc3ccccc3)C(=O)C2=CO1 (stereo unspecified)	n	u	n
CCOc1ccc(C(c2nnnn2C(C)(C)C)N2CCN(C(=O)c3ccco3)CC2)cc1 (stereo unspecified)	n	n	n
COc1cccc(CNC(=O)C2CCCN(C(=O)c3ccc(Cl)cc3)C2)c1 (stereo unspecified)	n	n	n
Cc1ccc(C(=O)NNC(=O)c2cc3ccccc3cc2O)cc1	28µM	n	n
CC(C)CNS(=O)(=O)c1ccc(CCC(=O)NCc2ccncc2)cc1	n	n	n
CCOC(=O)C1CCCN(S(=O)(=O)c2cnc(Cl)c(Br)c2)C1 (stereo unspecified)	n	32µM	n
O=C(N/N=C/c1c(O)n(-c2ccccc2)c(=O)[nH]c1=O)c1ccncc1	n	40µM	n
SMILES	AmpC no deterg	Sm TGR inh	AmpC inh detg
O=C1COc2ccc(C(=O)COC(=O)c3ccc(Cl)cc3[N+](=O)[O-])cc2N1	n	n	n
CC(c1ccccc1)C1CC(=O)N(CC(=O)O)C1=O (stereo unspecified)	n	n	u
O=C(NNC(=O)c1cccnc1)c1ccncc1	n	n	n
Cc1cccc(Oc2nc3ccccn3c(=O)c2/C=C(\C#N)c2nc3ccccc3s2)c1C	x	n	n
O=C1CCC(=O)N1CCC(c1ccc(F)cc1)c1ccco1 (stereo unspecified)	n	45µM	n
COc1cccc(C(=O)Nc2ccccc2C(=O)OCc2cc(=O)n3c4c(sc3n2)CCCC4)c1	x	n	n
CCCn1c(SCC(=O)NC(=O)NCc2ccco2)n[nH]c1=O	n	39.8µM	u
O=C(c1ccc(Cn2cc([N+](=O)[O-])cn2)o1)N1CCCCCC1	n	n	n
O=C1NC(=O)N(Cc2ccccc2)C(=O)/C1=C/c1cnc(-c2ccccc2)nc1	n	10µM	u
O=C(CN1CCN(CC(=O)c2ccc(F)cc2)CC1)Nc1ccccc1Cl	n	14µM	n
COc1ccc2c(c1)CC(C(=O)Nc1cccc(C)c1C)CO2 (stereo unspecified)	x	n	n
O=C(NCc1ccccc1)c1nc(S(=O)(=O)Cc2ccc(F)cc2)ncc1Cl	x	5µM	n
O=C(Cc1ncc(C(F)(F)F)cc1Cl)Nc1ccc(F)cc1	0.159µM	n	n
COc1ccc(C(=O)NCc2ccc3c(c2)CCN3C(C)=O)c(OC)c1	x	n	n
Nc1cc(Nc2ccccc2)c2nonc2c1[N+](=O)[O-]	n	n	n
O=C(/C=C/c1ccco1)Nc1ccc(C(=O)N2CCOCC2)cc1	n	13µM	n
CCS(=O)(=O)N1CCC(C(=O)Oc2ccccc2Br)CC1	n	n	n
COC(=O)CN1C(=O)C2(C(C#N)=C(N)Oc3n[nH]c(-c4cccs4)c32)c2ccccc21 (stereo unspecified)	x	50µM	n
Cc1c(C(=O)OCC2CCCO2)[nH]c2c1C(=O)CC(c1ccco1)C2 (stereo unspecified)	n	u	n
Cc1ccc2nc(NCc3ccccc3Cl)c3nnnn3c2c1	x	n	n
COc1ccc(/C=C2/C(=O)ON=C2C)cc1Cl	n	n	n
O=C(NCC1CCCO1)c1ccc(CNS(=O)(=O)c2ccc(F)c(Cl)c2)cc1 (stereo unspecified)	n	n	u
COc1ccc(-c2noc(CCC(=O)NCCN(C)Cc3ccccc3)n2)cc1	x	89µM	n
CCc1nc2ccc(C(=O)Nc3ccc(NC(C)=O)cc3)cc2nc1CC	n	n	n
CCC1(C)NC(=O)N(CC(=O)Nc2sc3c(c2C(=O)OC)CCCCC3)C1=O (stereo unspecified)	n	n	n
SMILES	AmpC no deterg	Sm TGR inh	AmpC inh detg
CCc1cc(SC#N)cc(C)c1N	n	n	n
COc1ccccc1NC(=O)c1c(N=Cc2c(O)ccc3ccccc23)cnn1C	n	50.1µM	n
O=C1c2cccc3cccc(c23)C(=O)N1OS(=O)(=O)c1ccccc1	u	n	n
CS(=O)(=O)N1N=C(c2ccco2)CC1c1ccc(Br)cc1 (stereo unspecified)	n	u	n
CC(NC(=O)CS(=O)(=O)c1ccccc1)c1ccccc1 (stereo unspecified)	n	n	n
CC(=O)N1CCc2cc(Br)cc(S(=O)(=O)NCCCN(C)Cc3ccccc3)c21	n	n	n
Cc1ccc(S(=O)(=O)N(C)C)cc1NC(=O)Nc1ccccc1	n	n	n
Cc1cc(C(=O)O)ccc1-c1ccc(/C=C2\NC(=O)N(Cc3ccccc3Cl)C2=O)o1	n	50µM	n
CCN(c1ccccc1)S(=O)(=O)c1ccc(F)c(C(=O)Nc2ccc(C)cc2)c1	x	n	n
COc1ccc(CN(C)C(=O)c2ccccc2OCc2c(C)noc2C)cc1OC	n	n	n
O=C1Nc2cc(S(=O)(=O)N3CCCC3)ccc2N2CCCC12 (stereo unspecified)	n	13µM	n
COc1ccc(CCNC(=O)CS(=O)Cc2nc(-c3ccccc3Cl)oc2C)cc1OC (stereo unspecified)	n	56.2µM	n
Cc1cc(Br)ccc1NC(=O)c1ccc(-n2cncn2)c([N+](=O)[O-])c1	n	n	n
